From PubChem BioAssay AID652122 (NMMLSC, 2013)
Active and inactive are the calls of the source.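 Rule for the calls: active = at least 15% of cells fluorescing red and green at top dose, and half-maximal dose below 10 µM; inactive = the rest.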

Test: inducers of GFP+/MAC1+ phenotype in HoxA9-arrested cells – cell-based, wild-type HoxA9, flow cytometry, Powder Set01 subset01, dose response (AID 652122)
Details: HoxA9 wt myeloid cells; series mostly up to 10 µM

Question: Which outcome does the source give for `Cc1ccc(Nc2nc(=O)c3cccnc3s2)c(Br)c1` here?
Answer: Its outcome is “inactive”.

Question: For `O=C(O)c1cccnc1Nc1ccc(Cl)cc1`, which outcome is on record?
Answer: Its outcome is “inactive”.

Question: For `O=C(CCNC(=O)c1ccc(Cl)cc1)NC1CCCc2ccccc21` (stereo not drawn), which outcome is on record?
Answer: Its outcome is “inactive”.
